High-throughput results from PubChem BioAssay.
Lassa entry inh – blocks Lassa virus binding to or entry into cells; Lassa virus pseudotype entry inhibition, cell reporter; Potency, µM (top dose mostly 37.9 µM), usual class: inhibitors; 1.2% of 300,000 active; calls by dose curve; tested in HEK293 cells; further: nearly all actives have a fitted effect of over 50% in size
MARV entry inh – Marburg virus entry inhibition. Marburg virus pseudotyped entry inhibition, cell reporter. Potency, µM (highest dose often 37.8 µM), most hits filed as inhibitors. 1.8% of 300,000 active. AID 540276; calls by dose curve; tested in HEK293 cells
Pf growth 96h – inhibits malaria parasite growth, 96 h; Potency, µM (highest dose often 28.7 µM), hits mostly inhibitors; AID 504834; P. falciparum luciferase reporter growth, 96 h; 6.9% of 320,000 active
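Two-generation exposure (96 h) targets delayed-death phenotype. Reporter parasites carrying integrated firefly luciferase, in red cells at 2% hematocrit and 0.05% parasitemia final, kept at 37 C, 5% CO2; luminescence loss indicates inhibition.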
Shiga inhibitor – blocks Shiga toxin action in Vero cells; inhibition, % at 38.7 µM; 9.2% of 290,000 active; AID 2315; Vero cells, Shiga toxin protein synthesis inhibition reporter; in the data active means inhibition mostly above about 28%, no sharp cut-off; inactive means mostly below about 43%
Pf growth 48h – P. falciparum growth inhibition at 48 hours (one generation); Potency, µM (series often up to 28.7 µM), hits mostly inhibitors; 5.9% of 310,000 active; P. falciparum luciferase growth in erythrocytes, 48 h
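Read-out is firefly luciferase luminescence from an integrated reporter in P. falciparum, so falling signal marks reduced parasite growth. Infected erythrocytes were at 2% hematocrit and 0.1% parasitemia (final) in Albumax-supplemented RPMI 1640.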
CHX counter – affects cycloheximide protein synthesis inhibition readout, counter-screen; cell reporter, cycloheximide protein synthesis inhibition counterscreen; max response, %; 12% of 300,000 active; AID 2314; in the data active means max response mostly above about 13%, no sharp cut-off; inactive means mostly below about 14%; further: read at 38.3 µM for the half of the compounds with a filed dose
Large screens that a line does not name were inactive. The list is not random: actives were taken first. Their share in the collection is about 19%. Unless noted, the call rests on the fitted dose curve; in most records, active means well fitted inhibition curve with a large enough effect; inconclusive means small, poorly fitted or top-dose-only effect, or another doubt; inactive means no such curve, though single readings can be large or run the other way.

Cc1nc2cc(NS(=O)(=O)c3ccccc3)ccc2n1C	Pf growth 96h inconclusive
CC(C(=O)N1CCCCC1)n1sc2ccccc2c1=O (stereo not given)	Lassa entry inh inconclusive, Shiga inhibitor 67, CHX counter 31
CCc1cccc(C)c1NC(=O)COC(=O)c1c2c(nc3ccccc13)/C(=C\c1cccs1)CCC2	MARV entry inh inconclusive, Pf growth 96h 10µM, Pf growth 48h 13µM
CCOC(=O)N1CCC(N2CCN(S(=O)(=O)c3ccc(NC(C)=O)cc3)CC2)CC1	Pf growth 96h inconclusive (no result: Pf growth 48h)
CC1CCN(c2cc(N3CCOCC3)c([N+](=O)[O-])cc2F)CC1	Lassa entry inh inconclusive, Pf growth 96h 15µM, Pf growth 48h inconclusive
COc1ccc(C(CC(=O)N2CCN(c3ccccc3)CC2)c2c(OC)cc(OC)c3ccc(=O)oc23)cc1 (stereo not given)	Pf growth 96h 8.3µM, Pf growth 48h 7.4µM (no result: Lassa entry inh, MARV entry inh)
CCOC(=O)c1cccc(NC(=O)CSc2nnc(C3CCCCC3)n2C)c1	Pf growth 96h inconclusive
O=C(NC(=S)Nc1ccc(N2CCOCC2)c(Cl)c1)C(c1ccccc1)c1ccccc1	Pf growth 96h inconclusive
CCCC/C=C/C(NC(=O)CCc1ccccc1)c1ccccc1 (stereo not given)	Pf growth 96h 8.3µM, Pf growth 48h inconclusive
CCOc1ccccc1/C=N/Nc1ccccc1[N+](=O)[O-]	none
CCC(NC(=O)Nc1ccc(O)cc1)(C(F)(F)F)C(F)(F)F	MARV entry inh inconclusive, Pf growth 48h inconclusive (no result: Pf growth 96h)
CCOc1ccc(-n2c(-c3ccco3)nc3c(cnn3-c3ccc(C)cc3)c2=O)cc1	MARV entry inh inconclusive, Pf growth 96h inconclusive
O=C(CN1c2ccccc2Sc2ccccc21)N/N=C/c1ccc([N+](=O)[O-])cc1	Lassa entry inh inconclusive, MARV entry inh 8.91µM, Pf growth 96h inconclusive, Pf growth 48h inconclusive
O=C(Cn1ccsc1=NC(=O)C(F)(F)F)c1ccccc1	MARV entry inh inconclusive, CHX counter 30
Cc1ccc(C)c(OCc2cc(C(=O)N3CC[C@@H]4CCCC[C@H]4C3)no2)c1	MARV entry inh inconclusive, Shiga inhibitor 104.6, CHX counter 33.0
COc1ccc(/C=C(/C#N)c2nc(-c3ccc(-c4ccccc4)cc3)cs2)cc1	none (no result: MARV entry inh, Pf growth 96h, Shiga inhibitor, Pf growth 48h, CHX counter)
CCc1noc(C)c1C(=O)OCC(=O)NC(C)c1ccccc1 (stereo not given)	none (no result: Lassa entry inh, MARV entry inh, Shiga inhibitor, CHX counter)
Cc1nc2cc(C)c(C)cc2s1	Pf growth 96h inconclusive, CHX counter 22 (no result: Lassa entry inh)
NS(=O)(=O)c1ccc(NC(=O)CCC(=O)N2CCOCC2)cc1	none
C=CCn1c(=O)c2c(nc(Br)n2Cc2ccccc2Cl)n(C)c1=O	Lassa entry inh inconclusive, Pf growth 96h 11.7µM, Pf growth 48h inconclusive
Cc1ccc(S(=O)(=O)Nc2cccc3cccnc23)c([N+](=O)[O-])c1	Lassa entry inh 10µM, MARV entry inh inconclusive, Pf growth 48h 2.62µM
COc1ccc(C2=CC(c3sccc3C)n3nnnc3N2)cc1 (stereo not given)	MARV entry inh inconclusive, Shiga inhibitor 109, CHX counter 40
CCOc1c(Cl)cc(C(=O)Nc2cccc(C(=O)O)c2)cc1Cl	Shiga inhibitor 69, CHX counter 43 (no result: Lassa entry inh, MARV entry inh)
C(=N\c1nc2ccccc2n1CCN1CCCCC1)/c1ccc2c(c1)OCO2	Lassa entry inh inconclusive, Pf growth 96h inconclusive, Pf growth 48h inconclusive
CCN(C(=O)c1c(-c2ccccc2Cl)noc1C)C1CCCCC1	MARV entry inh inconclusive, Pf growth 48h inconclusive (no result: Lassa entry inh)
CCCCOC(=O)Cn1c(=O)c2c(nc3n2CCCCN3c2ccc(C)cc2)n(C)c1=O	MARV entry inh inconclusive, Pf growth 48h 7.4µM
COc1ccc2c(c1OC)C(=O)N1c3ccccc3SC21 (stereo not given)	MARV entry inh inconclusive, Shiga inhibitor 54, CHX counter 35
N#CC1=C(N)OC(c2ccccc2)=C(C#N)C1c1ccc2c(c1)OCO2 (stereo not given)	none (no result: Pf growth 96h)
COc1ccc(NC(=O)CCOc2ccccc2)c(OC)c1	MARV entry inh inconclusive, Pf growth 96h inconclusive, CHX counter 20
Cc1ccc(Cn2nc(C)c(NC(=O)c3noc4c3CCCCC4)c2C)cc1	Lassa entry inh inconclusive, Pf growth 96h inconclusive
CC(=O)Nc1ccc(S(=O)(=O)N(C2=NCC(C)S2)c2ccccc2)cc1 (stereo not given)	Lassa entry inh inconclusive, MARV entry inh 16µM, Pf growth 48h inconclusive
Nc1nc2ccc(C(=O)NCCOC(=O)C3CCCCC3)cc2s1	none
CC(=O)Nc1ccc(-n2cc(-c3ccccc3)[nH]c2=S)cc1	none (no result: Lassa entry inh, MARV entry inh)
CCC(C)(C)c1ccc(Oc2ccc(N)cc2)cc1	Lassa entry inh inconclusive, MARV entry inh 4µM, Pf growth 96h inconclusive, Pf growth 48h inconclusive
CC(C)(C)C(=O)Nc1ccccc1C(=O)Nc1ccccn1	none
COc1cc(=O)[nH]c(SCc2c(F)c(F)c(F)c(F)c2F)n1	none (no result: Pf growth 96h)
c1ccc(CCc2nn3c(C4COc5ccccc5O4)nnc3s2)cc1 (stereo not given)	Shiga inhibitor 35, CHX counter 24
Cc1ccc(NC(=O)c2sc(C)nc2C)c(C)c1	MARV entry inh inconclusive, Shiga inhibitor 36, CHX counter 17
Cc1ccc(-n2ncc3c2CCCC3NC(=O)c2ccccc2N2CCOCC2)cc1C (stereo not given)	Pf growth 48h inconclusive
c1ccc(Cn2nnnc2C(c2ccccn2)N2CCN(c3ccccc3)CC2)cc1 (stereo not given)	Lassa entry inh inconclusive, Pf growth 96h inconclusive, Pf growth 48h inconclusive
C/C(=N\NC(=O)c1cc(O)ccc1O)c1cccc(NC(=O)c2ccc(Cl)cc2)c1	Lassa entry inh inconclusive, MARV entry inh inconclusive, Pf growth 96h inconclusive, Shiga inhibitor 78, Pf growth 48h inconclusive, CHX counter 47
COc1ccccc1CNC(=O)C(=O)c1cn(CC(=O)N2CCOCC2)c2ccccc12	none (no result: Lassa entry inh, MARV entry inh)
COCC(=O)N(Cc1cc2ccc(C)cc2[nH]c1=O)c1ccccc1C	Pf growth 48h inconclusive
Cc1cc(Cl)ccc1OCc1n[nH]c(=S)n1C1CCCCC1	Lassa entry inh inconclusive, MARV entry inh 23.1µM, Pf growth 96h inconclusive
NC1(C(=O)O)CCCc2ccc(N(CCCl)CCCl)cc21 (stereo not given)	Lassa entry inh inconclusive, MARV entry inh 10µM (no result: Pf growth 96h, Shiga inhibitor, Pf growth 48h, CHX counter)
COc1ccccc1OC(=O)c1ccc(S(=O)(=O)N(C)C)cc1	none (no result: Pf growth 48h)
O=C(Nc1nccs1)c1ccc(-c2cccc([N+](=O)[O-])c2)o1	Lassa entry inh inconclusive, MARV entry inh inconclusive, Pf growth 48h inconclusive, CHX counter 23.5
FC(F)(F)COc1nc(N/N=C/c2cccnc2)nc(N2CCCCC2c2ccccn2)n1 (stereo not given)	Pf growth 96h 9.28µM, Pf growth 48h 11.7µM
Cc1ccc(C(=O)OCCc2sc[n+](Cc3ccccc3)c2C)cc1	Pf growth 96h 1µM, Pf growth 48h 1.5µM
CSc1ccc(-c2nc3cc(C)ccn3c2Nc2ccc(C)cc2)cc1	none (no result: Pf growth 96h, Shiga inhibitor, Pf growth 48h, CHX counter)
N/C(=N\N=C\c1cccc(O)c1)c1nonc1N	Lassa entry inh inconclusive, MARV entry inh inconclusive, Shiga inhibitor 59, CHX counter 31
CCCn1c2ccccc2c2cnn(CC(=O)NCCc3cc(OC)ccc3OC)c(=O)c21	none (no result: MARV entry inh, Pf growth 96h, Shiga inhibitor, Pf growth 48h, CHX counter)
CCNC(=O)CSc1nnc(CN2CCCCCC2=O)n1-c1ccccn1	Pf growth 48h inconclusive
Cc1cc(OCCCC(=O)NNC(=O)c2ccncc2)ccc1Cl	none
CCC(C#CCN1CCCCC1)(CC)OCCC#N	none
